Experimental findings from PubChem BioAssay (NCATS) are described below.

The structures appear in SMILES notation. Inconclusive results are not listed. Calls of active or inactive are those of the source. Unless noted, how the calls were made is not given here.

Assay [1] is described as follows: qHTS profiling of the MIPE4 collection as inhibitors of Plasmodium falciparum (3D7) proliferation (AID 743344).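 Further: scaled between DMSO vehicle wells and 0.29 µM artemisinin as full inhibition.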 The settings on record: P. falciparum 3D7 in erythrocytes, SYBR Green DNA fluorescence, 72 h; at 28.5 µM unless noted. The essentials: (§1)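 Erythrocytes infected with P. falciparum (0.3% parasitemia, 2.5% hematocrit) incubated with compounds 72 h at 37 C, 5% CO2. Lysis with saponin/Triton buffer containing SYBR Green I, overnight at room temperature in the dark; DNA fluorescence (485/535 nm) normalised to 0.29 uM artemisinin and DMSO.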

Assay [2] can be described thus: qHTS profiling of the MIPE4 collection as inhibitors of Plasmodium falciparum (DD2) proliferation (AID 743345). The conditions noted are these: P. falciparum Dd2 in erythrocytes, SYBR Green DNA, 72 h; at 28.5 µM unless noted. The gist of the method: as §1
Background: In qHTS, concentration-response curves come from the screen itself.

Assay [3] can be described thus: qHTS profiling of the MIPE4 collection as inhibitors of Plasmodium falciparum (DD2) proliferation (Rep 2) (AID 743346). The settings on record: P. falciparum Dd2 in erythrocytes, SYBR Green DNA, 72 h; at 28.5 µM unless noted. The essentials: as §1
The nature of assay [4]: qHTS profiling of the MIPE4 collection as inhibitors of Plasmodium falciparum (HB3) proliferation (AID 743347).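 Further: plate controls were DMSO vehicle wells for no effect and artemisinin wells for full effect.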 The settings on record: P. falciparum HB3 in erythrocytes, SYBR Green DNA, 72 h; at 28.5 µM unless noted. The essentials: as §1
Assay [5] is described as follows: High-throughput drug toxicity screening in the BPDCN cell line Gen2.2 (AID 1224824).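 Further: cells exposed to compounds for 48 h before reading.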 The settings on record: Gen2.2 BPDCN cells; at 45.8 µM (top of the series) unless noted. The gist of the method: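 Readout is ATP luminescence from Gen2.2 cells after two days of drug exposure in serum-containing medium at 37 °C. Values express percent activity, with vehicle defining full signal and 9.2 uM bortezomib defining zero.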

Assay [6] can be described thus: High-throughput drug toxicity screening in the BPDCN cell line Cal-1 (AID 1224825). The conditions noted are these: Cal-1 BPDCN cell viability, qHTS; at 45.8 µM (top of the series) unless noted. The gist of the method:
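Cal-1 cells, 500 per well in phenol-red-free RPMI with 10% FBS, exposed to compounds for 48 hours at 37C, 5% CO2. Viability read by CellTiter-Glo luminescence; percent activity normalized to DMSO (100%) and 9.2 uM bortezomib final (0%).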

Assay [7] is described as follows: qHTS assay for measurement of the activity of small molecule inhibitors on Zika virus induced Caspase-3 activity in human iPSC derived neural progenitor cells (hNPCs) (AID 1224857; active means well fitted inhibition curve with a large enough effect; further: nearly all actives have a fitted effect of over 65% in size; further: potency means the concentration at half of the fitted maximal effect). The essentials: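 In medium with heparin 2 ug/ml and cyclopamine 2 uM, hNPCs (350 cells/well) received compound for one hour and then Zika virus at 2 FFU/cell; caspase activity was measured by Caspase-Glo 3/7 luminescence 6 h post-infection.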

A short description of assay [8]: qHTS assay for measurement of the activity of small molecule inhibitors on Zika virus induced Caspase-3 activity in human astrocytoma cells (AID 1224859; active means well fitted inhibition curve with a large enough effect;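 further: plate controls were ZIKV-infected untreated cells for no effect and uninfected cells for full effect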). The gist of the method: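 A cell-based luminescent caspase-3/7 assay used SNB-19 cells infected with ZIKV (2 FFU/cell) for 6 h following 1 h compound pretreatment.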
A short description of assay [9]: qHTS Screen of the MIPE 4.0 Collection Against Ewings Sarcoma (RDES) (AID 1259252; active means well fitted inhibition curve with a large enough effect; further: nearly all actives have a fitted effect of over 35% in size; further: potency means the concentration at half of the fitted maximal effect). The gist of the method:
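Log-phase cells in RPMI with 5% FBS attached for 4 h, then received compounds as a titration for 48 h at 37C, 5% CO2. Viability was read by CellTiter-Glo luminescence and normalized to DMSO and no-cell wells.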

Take `CN1CCC[C@H]1CCO[C@](C)(c1ccccc1)c1ccc(Cl)cc1`: the parasite growth, % of DMSO control in [1] amounted to 12.4%. The parasite growth remaining, % of DMSO control (lower = more inhibition) in assay [2] worked out at 13.4%. Besides, in [3], the parasite growth, % of control (lower = inhibition) is 23.9%. In [4], this compound had a growth, % of control of 10.3%. In assay [5], the cell viability, % of control (lower = more cytotoxic) turned out to be 77.3%. In assay [6], this compound showed a viability (% of control) of 50.8%. The Potency result in assay [7] and in [8] was “inactive” in each case. In [9], the Potency was 20.9 µM (active).
In assay [1], `Cc1cccc(-c2[nH]c(C(C)(C)C)nc2-c2ccc3c(c2)OCO3)n1` gave a parasite growth, % of DMSO control of 9.08%. The compound further yielded a parasite growth remaining, % of DMSO control (lower = more inhibition) in assay [2] of 19.7%. Besides, the parasite growth, % of control (lower = inhibition) in [3] came to 10.1%. For the same compound, in [4], the growth, % of control was 8.33%. Further, in assay [5], the cell viability, % of control (lower = more cytotoxic) stood at 235%. The viability (% of control) in assay [6] was found to be 17.9%. Moreover, the Potency entry in assay [7] and in assay [8] was “inactive” each time. In addition, in assay [9], the Potency was 8.33 µM (active).
`CCCCC[C@H](O)C=C[C@H]1[C@H](O)CC(=O)[C@H]1CC=CCCCC(=O)O` came in with a parasite growth, % of DMSO control in assay [1] of 86%. Further, the parasite growth remaining, % of DMSO control (lower = more inhibition) in assay [2] turned out to be 11.2%. For the same compound, in assay [3], the parasite growth, % of control (lower = inhibition) stood at 56.3%. In addition, the growth, % of control in assay [4] amounted to 103%. Further, the cell viability, % of control (lower = more cytotoxic) in assay [5] worked out at 31.5%. Besides, the viability (% of control) in assay [6] stood at 23.7%. In addition, the Potency entry in assay [7], in assay [8] and in assay [9] was “inactive” in each case.
`CC(C)(C)c1nc(-c2cccc(NS(=O)(=O)c3c(F)cccc3F)c2F)c(-c2ccnc(N)n2)s1` had a parasite growth, % of DMSO control in assay [1] of 18.2%. In assay [2], this compound returned a parasite growth remaining, % of DMSO control (lower = more inhibition) of 16.6%. Further, in [3], the parasite growth, % of control (lower = inhibition) was found to be 35%. This compound also showed a growth, % of control in assay [4] of 10.3%. The cell viability, % of control (lower = more cytotoxic) in assay [5] amounted to 25.6%. Moreover, in [6], the viability (% of control) came out at 55.4%. Further, the Potency result in assay [7] and in assay [8] was “inactive” in each case. Besides, the Potency in assay [9] is 6.62 µM (active).
In the case of `C[C@@H](N)c1ccc(C(=O)Nc2ccnc3[nH]ccc23)cc1`, in assay [1], the parasite growth, % of DMSO control is 49.7%. Besides, the parasite growth remaining, % of DMSO control (lower = more inhibition) in assay [2] turned out to be 78.2%. For the same compound, the parasite growth, % of control (lower = inhibition) in assay [3] turned out to be 49.3%. The same compound registered a growth, % of control in [4] of 67.7%. In addition, the cell viability, % of control (lower = more cytotoxic) in assay [5] was 6.34%. In assay [6], this compound had a viability (% of control) of 12.2%. Further, the Potency is 26.4 µM (active) in [7] and 18.7 µM (active) in [9]. Moreover, the Potency result in assay [8] was “inactive”.
With `CN(C)c1ccccc1CN1CCCN(Cc2ccccc2N(C)C)C1c1ccncc1`, in [1], the parasite growth, % of DMSO control was 17.2%. The parasite growth remaining, % of DMSO control (lower = more inhibition) in [2] stood at 9.84%. The parasite growth, % of control (lower = inhibition) in assay [3] amounted to 11.1%. This compound also displayed a growth, % of control in assay [4] of 12.9%. Besides, in assay [5], the cell viability, % of control (lower = more cytotoxic) came to 13.5%. For the same compound, the viability (% of control) in [6] came out at 29.7%. Besides, the Potency result in assay [7] and in assay [8] was “inactive” throughout. Besides, in assay [9], the Potency is 20.9 µM (active).
On to `Cc1cc(C(C)Nc2ccccc2)c2nc(N3CCOCC3)cc(=O)n2c1` (stereo not given), for which the parasite growth, % of DMSO control in [1] is 11.8%. Also, the parasite growth remaining, % of DMSO control (lower = more inhibition) in assay [2] was 71.3%. Also, the parasite growth, % of control (lower = inhibition) in assay [3] amounted to 31.1%. The growth, % of control in assay [4] came to 15.4%. Moreover, the cell viability, % of control (lower = more cytotoxic) in assay [5] was 47.8%. The compound further returned a viability (% of control) in assay [6] of 62.3%. For the same compound, the Potency result in assay [7] and in assay [8] was “inactive” throughout. The Potency in [9] is 23.5 µM (active).
Regarding `CC1CNc2c(cccc2S(=O)(=O)N[C@@H](CCCN=C(N)N)C(=O)N2CC[C@@H](C)C[C@@H]2C(=O)O)C1` (stereo not given in full), in assay [1], the parasite growth, % of DMSO control was determined as 82.3%. Also, the parasite growth remaining, % of DMSO control (lower = more inhibition) in [2] worked out at 91.3%. The parasite growth, % of control (lower = inhibition) in [3] stood at 101%. The growth, % of control in [4] is 86.9%. Further, in [5], the cell viability, % of control (lower = more cytotoxic) was determined as 225%. In [6], this compound displayed a viability (% of control) of 6.64%. For the same compound, the Potency result in assay [7] and in assay [8] was “inactive” in each case. In [9], the Potency is 9.35 µM (active).
For `Cc1ccccc1C(=O)c1ccc(Nc2ccc(Br)cc2N)cc1Cl`, in [1], the parasite growth, % of DMSO control was 27.4%. In assay [2], this compound came in with a parasite growth remaining, % of DMSO control (lower = more inhibition) of 44.1%. In addition, the parasite growth, % of control (lower = inhibition) in assay [3] was 40%. In addition, the growth, % of control in assay [4] amounted to 28.4%. For the same compound, the cell viability, % of control (lower = more cytotoxic) in assay [5] was 182%. The viability (% of control) in assay [6] is 79.6%. Further, the Potency result in assay [7] and in assay [8] was “inactive” in each case. In addition, the Potency in assay [9] is 23.5 µM (active).
In turn, `COc1ccc(-c2oc3c(CC=C(C)C)c(O)cc(O)c3c(=O)c2O)cc1` yielded a parasite growth, % of DMSO control in assay [1] of 4.59%. In assay [2], the parasite growth remaining, % of DMSO control (lower = more inhibition) was 9.79%. In addition, the parasite growth, % of control (lower = inhibition) in assay [3] was 11.9%. For the same compound, the growth, % of control in assay [4] was found to be 4.42%. Moreover, in assay [5], the cell viability, % of control (lower = more cytotoxic) stood at 188%. For the same compound, in assay [6], the viability (% of control) amounted to 45.1%. Also, the Potency result in [7] and in assay [8] was “inactive” in each case. Also, the Potency in assay [9] is 14.8 µM (active).
